Only some compounds are listed: those with a hit (about 12% of all), similar ones and a draw of the others.
Pf growth 96h – Primary qHTS for delayed death inhibitors of the malarial parasite plastid, 96 hour incubation | 320,000 compounds, 6.9% hits | Potency, µM (top dose mostly 28.7 µM), without a hit: at the top dose activity change, negative = inhibition, most hits filed as inhibitors | P. falciparum luciferase reporter growth, 96 h | AID 504834, 2011; note: % is set by controls: 0 for no effect and ±100 for the full control effect
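Two-generation exposure (96 h) targets delayed-death phenotype. Reporter parasites carrying integrated firefly luciferase, in red cells at 2% hematocrit and 0.05% parasitemia final, kept at 37 C, 5% CO2; luminescence loss indicates inhibition.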
AmpC inh no detg – qHTS Inhibitors of AmpC Beta-Lactamase (assay without detergent); AmpC nitrocefin hydrolysis, absorbance 480 nm, 0.0001% Triton; Potency, µM (highest dose often 57.1 µM), without a hit: at the highest dose activity change, negative = inhibition, usual class: inhibitors; 330,000 compounds, 0.52% hits; AID 485341, 2010;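 note: plate controls were no compound for no effect and no enzyme for full effect; nearly all actives have a fitted effect of over 20% in size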
Target sequence (P00811 whole entry, looked up): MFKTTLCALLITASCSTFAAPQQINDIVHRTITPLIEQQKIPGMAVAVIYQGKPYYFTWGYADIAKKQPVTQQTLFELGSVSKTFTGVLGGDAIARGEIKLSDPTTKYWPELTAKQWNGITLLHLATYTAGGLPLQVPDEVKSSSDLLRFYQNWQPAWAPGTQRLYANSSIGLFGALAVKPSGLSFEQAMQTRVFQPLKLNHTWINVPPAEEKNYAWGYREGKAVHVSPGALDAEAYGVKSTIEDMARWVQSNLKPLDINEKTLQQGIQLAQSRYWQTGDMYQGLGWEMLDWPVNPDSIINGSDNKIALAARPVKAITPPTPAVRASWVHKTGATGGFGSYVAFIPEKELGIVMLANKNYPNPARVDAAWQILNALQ
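AmpC (5.3 nM in the dispensed reagent) in 20 mM phosphate pH 7.0 with 0.01% (detergent screen) or 0.0001% Triton X-100 was preincubated with compounds for 15 min at room temperature. Nitrocefin was then added from an 800 uM solution, and hydrolysis was followed at 480 nm.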
SARS PLP yeast – qHTS of Yeast-based Assay for SARS-CoV PLP; Potency, µM (highest dose often 32.9 µM), inactives show at the top dose activity, positive = growth rescue, actives largely listed as activators; AID 485353, 2010; S. cerevisiae expressing SARS-CoV PLpro, growth rescue; 330,000 compounds, 0.19% hits; calls by dose curve; note: 0% is about no effect; nearly all actives have a fitted effect of over 55% in size
Pf growth 48h – Primary qHTS for delayed death inhibitors of the malarial parasite plastid, 48 hour incubation; AID 504832, 2011; 310,000 compounds, 5.9% hits; P. falciparum luciferase growth in erythrocytes, 48 h; Potency, µM (titrated, usually from 28.7 µM), without a hit: at the top dose activity change, negative = inhibition, actives largely listed as inhibitors; note: % is set by controls: 0 for no effect and ±100 for the full control effect
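Luminescence readout; reporter = integrated firefly luciferase in P. falciparum. RBC culture at 2% hematocrit, 0.1% parasitemia final, 37 C/5% CO2; decreased signal taken as growth inhibition.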
Sm TGR block – qHTS Assay for the Inhibitors of Schistosoma Mansoni Peroxiredoxins; purified TGR, DTNB reduction, TNB absorbance 405 nm; Potency, µM (doses to about 114 µM), for the others: top-dose activity change, negative = inhibition, hits mostly inhibitors; 360,000 compounds, 3% hits; AID 485364, 2010; note: % is set by controls: 0 for no effect and ±100 for the full control effect; nearly all actives have a fitted effect of over 60% in size
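Kinetic colorimetric format: TGR-catalysed, NADPH-driven DTNB reduction monitored via TNB absorbance. Enzyme dispensed at 20 nM; compound exposure 15 min at room temperature before reaction start.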
AmpC detergent – qHTS Inhibitors of AmpC Beta-Lactamase (assay with detergent). P00811. AmpC hydrolysis of nitrocefin, absorbance 480 nm, 0.01% Triton. Potency, µM (doses to about 114 µM), inactives show at the top dose activity change, negative = inhibition, hits mostly inhibitors. 370,000 compounds, 0.041% hits. AID 485294, 2010;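 note: 0% = no-compound wells and -100% = no-enzyme wells; nearly all actives have a fitted effect of over 25% in size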
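20 mM phosphate pH 7.0 + 0.01% (detergent screen) or 0.0001% Triton X-100; 5.3 nM AmpC reagent; cpd preinc 15 min RT; nitrocefin (800 uM stock) to start; A480 q20 s × 4 min; Activity was normalised to no-enzyme and no-compound control wells.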
* hit, by the source's call; ? = inconclusive; nt = no result shown; [ ] = remark or other dose. Unless noted, calls come from the whole dose curve; as a rule, active = well fitted curve in the direction sought with a large enough effect; inconclusive = small, poorly fitted or top-dose-only effect, or another doubt; inactive = no such curve, though single readings can be large; an effect the other way counts as inactive or inconclusive. Potency is the fitted concentration of half-maximal effect.

SMILES | Pf growth 96h | AmpC inh no detg | SARS PLP yeast | Pf growth 48h | Sm TGR block | AmpC detergent
CCOc1cc2c(cc1OCC)-n1cccc1C(c1cccc(OCC)c1O)NC2 (configuration not stated) | -20.4% | 128.6% | -2.3% | 14.7µM* | -2.5% | 0.9%
CCOc1ccc2oc(=O)cc(CN3CCN(c4ccc(OC)cc4)CC3)c2c1 | nt | nt | nt | nt | -3.1% | 1.0%
CCC(CC)c1nn2c(N)c(/C=C3\C(C)=Nc4ccccc43)c(=O)nc2s1 | 2.8% | 7.94µM* | -0.9% | -8.1% | -27.2% | -5.7%
CCC(C)c1ccc(OCC(=O)Nc2ccc(-c3nc4ncccc4o3)cc2)cc1 (configuration not stated) | nt | nt | nt | nt | 14.9% | 24.1%
C=CCn1c(O)c(N=NC(=O)CNC(=O)/C=C/c2ccco2)c2ccccc21 | 38.0% | -9.5% | -1.3% | 25.6% | 17.8µM* | -11.7%
COC(=O)C1=C(c2ccc(F)cc2OCc2ccccc2)C[C@@H]2CC[C@H]1N2C(=O)N1CCCC1 | ? | 131.6% | -3.9% | 9.28µM* | 1.0% | 1.2%
COc1ccc(/C=C/C(=O)OCC(=O)N2CC(=O)Nc3ccccc32)cc1 | ? | -44.5% | -8.5% | -5.4% | -1.3% | -13.9%
CCCCNc1nc(Oc2ccc(=O)n(C)n2)nc(N2CCOCC2)n1 | nt | nt | nt | nt | 2.0% | 11.2%
O=C(COC(=O)c1ccc([N+](=O)[O-])o1)Nc1cccc2ccccc12 | 16.0% | -42.8% | -4.7% | -2.1% | 14.1µM* | -8.4%
COc1ccc(C(CNC(=O)c2oc3c(Cl)cccc3c2C)N2CCCC2)cc1 (configuration not stated) | 10.4µM* | 59.9% | -6.4% | ? | -0.4% | -7.2%
COc1ccc2nc(C)cc(Nc3ccc(Cl)c(Cl)c3)c2c1 | nt | nt | nt | nt | 0.1% | -9.3%
COc1ccc(CCN(C(=O)C(F)(F)F)C(C(=O)NC2CCCCC2)c2cccs2)cc1 (configuration not stated) | ? | -29.9% | -9.7% | 9.28µM* | -8.0% | ?
O=C(CCN1C(=O)/C(=C/c2ccccc2Cl)SC1=S)N1CCCC1 | ? | 5.4% | 2.1% | ? | -18.9% | -21.2%
CCCn1c(=O)n(CC(=O)NCC2CCCO2)c(=O)c2c3c(sc21)COC(C)(C)C3 (configuration not stated) | ? | -11.0% | -6.4% | -2.4% | 2.3% | 3.3%
COc1cc(CN2CCN(Cc3ccco3)CC2)cc(OC)c1 | 2.08µM* | -11.8% | -0.3% | 24.5% | -13.8% | 3.4%
CCOc1ccc(C(=O)Nc2ccc3c(c2)OCCO3)cc1Br | nt | nt | nt | nt | 0.8% | -4.4%
COc1cc(CN2CCCC(C(=O)c3sccc3C)C2)cc(OC)c1O (configuration not stated) | ? | -19.1% | -2.1% | 10.8% | 15.8µM* | -0.2%
COc1cc(C2CC(=O)N(CC(=O)NCC3CCCO3)c3ccccc3S2)cc(OC)c1OC (configuration not stated) | 6.1% | 117.8% | 1.1% | ? | 3.8% | 2.2%
O=C1CC(N2CC=C(c3ccc(F)cc3)CC2)C(=O)N1c1ccc(F)cc1 (configuration not stated) | 0.7% | 11.7% | -26.6% | 5.7% | 14.1µM* | -4.9%
Cc1ccccc1CNCCCSc1nnnn1-c1ccccc1 | nt | nt | nt | nt | 0.2% | 15.0%
CC(C)Sc1oc(-c2ccco2)nc1S(=O)(=O)c1ccc(F)cc1 | 14.7µM* | -42.1% | -5.0% | ? | 17.8µM* | 3.1%
COc1ccc(C(c2nnnn2C2CCCC2)N2CCC(C)CC2)c(OC)c1 (configuration not stated) | 3.4% | 84.1% | -5.5% | 11.7µM* | -0.6% | 2.0%
O=C(CCCN1C(=O)/C(=C/c2ccccc2)SC1=S)N1CCOCC1 | 3.5% | 152.7% | -4.7% | ? | -0.3% | 1.7%
CCOc1ccc(C(c2c(O)cc(C)n(CCOC)c2=O)N2CCC(C)CC2)cc1 (configuration not stated) | nt | nt | nt | nt | 20µM* | 1.9%
O=C(c1ccco1)N1CCN(c2ncnc3c2[nH]c2ccc(Br)cc23)CC1 | ? | -16.3% | ? | 9.28µM* | ? | ?
SMILES | Pf growth 96h | AmpC inh no detg | SARS PLP yeast | Pf growth 48h | Sm TGR block | AmpC detergent
CCCCOc1ccc(C(=O)N2CCCC2)cc1 | nt | 4.6% | -10.7% | 105.7% | -35.7% | 7.0%
CNC(=S)N1CCn2cccc2C1c1ccc(F)cc1 (configuration not stated) | ? | 16.4% | -0.5% | -14.2% | 35.5µM* | -1.5%
COc1ccc(NC(=O)CSC2=NC(=O)CC(C)=N2)cc1 | 11.7µM* | -1.8% | 7.7% | 19.3% | 7.5% | -13.3%
N#Cc1nc(-c2ccc(COc3ccc(Cl)cc3)o2)oc1N1CCCCC1 | nt | nt | nt | nt | -1.7% | 22.5%
NC(=O)c1ccc(C(=O)Nc2ccc([As](=O)(O)O)cc2)cc1 | 12.2% | -1.6% | 3.3% | -16.2% | 44.7µM* | -1.0%
CCCCn1c(N)c(C(=O)OCCOC)c2nc3ccccc3nc21 | ? | 48.5% | 0.6% | ? | -14.2% | -0.7%
CCOc1ccc(NC(=O)CC2C(=O)N(c3ccccc3)C(=O)N2C2CCCC2)cc1 (configuration not stated) | nt | nt | nt | nt | 50.1µM* | 25.4%
Cc1cc(C)c(NC(=O)Cn2nnc(C(=O)Nc3ccc(F)cc3F)c2N)c(C)c1 | 2.62µM* | -3.7% | 3.0% | 23.2% | -17.4% | -11.5%
Nc1nc(=S)c2ncn([C@@H]3O[C@H](CO)[C@@H](O)[C@H]3O)c2[nH]1 | ? | -10.7% | nt | 10.4µM* | -0.4% | -13.0%
COc1ccc(Nc2cc(C)nc3nc(C)nn23)c(OC)c1 | 67.5% | -5.8% | 11.8% | -9.8% | 3.8% | 0.5%
N/C(=N\NC(=O)c1sccc1OCc1ccc(Cl)cc1Cl)c1ccccn1 | ? | -23.7% | -0.6% | 3.29µM* | 23.4% | 0.0%
Cc1ccc(NC(=O)c2ccc(=O)n(CC(=O)Nc3cc(C)cc(C)c3)n2)cc1 | nt | nt | nt | nt | 3.6% | 8.1%
COc1ccc(NS(=O)(=O)c2cc(NC(=O)c3cnc(C)cn3)ccc2N2CCCC2)cc1 | ? | 76.6% | 11.9% | ? | -1.9% | -1.7%
CCOC(=O)C1=C(C)N(C[C@@H]2CC[C@@H](Cc3ccc(-c4ccccc4)cc3)O2)C(=O)NC1C1CC1 (some centres not stated) | nt | -18.3% | 7.4% | nt | nt | nt
COc1ccc2ccc(OCC(=O)Nc3cc(C)on3)cc2c1 | ? | -2.1% | 3.8% | 11.7µM* | -5.3% | -0.2%
COc1ccc(OC)c(NC(=O)c2c(NCc3cccs3)sc3c2CCCC3)c1 | nt | nt | nt | nt | -23.2% | -5.5%
COc1cccc(OC)c1OCc1cc(C2C3CCCC=C3C(C#N)=C(N)C2(C#N)C#N)c(C)cc1C (configuration not stated) | 9.28µM* | -13.3% | 2.2% | ? | 39.8µM* | -13.0%
CCn1c(SCc2ccc(C(=O)OC)o2)nc2sc3c(c2c1=O)CCCC3 | 1.04µM* | -24.3% | 1.9% | -15.5% | 10.7% | -8.9%
